Laboratory results reported in PubChem BioAssay AID1063 (University of Pittsburgh Molecular Library Screening Center, 2008).
Where “and” joins values, the source holds several entries; their conditions need not be identical. Equal values may be shown once. Screen size: about 200,000 compounds; about 18,000 (9%) were called active. Many of the other results were omitted from the sample, so actives are more common in it than they were. A number with no mark means an inactive call. Cut-off read from the data, not from the text of the source: active = inhibition above about 50%; inactive = the rest.

Assay: antileishmanial activity against promastigotes – primary screen (AID 1063);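 note: promastigotes grown with compound for 44 hours at 28 °C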
Details: Leishmania major promastigotes, resazurin fluorescence viability; at 10 µM; hits give high values

Structure (SMILES)	inhibition
O=C(COC(=O)/C=C/c1cccc(Cl)c1)NCCc1ccccc1	53.4% (active)
CSc1ccc(CNCCN2CCOCC2)cc1	67.6% (active)
CC1=CC(C)(C)Nc2ccc(OC(=O)CN3C(=O)C4CCCCC4C3=O)cc21 (stereo not given)	100% (active)
COC(=O)C1=C(C)N(C)C(=S)NC1c1cc(OC)ccc1OC (stereo not given)	3.3%
Cc1ccc(S(=O)(=O)Cc2cc(-c3ccc(Cl)cc3)no2)cc1	-0.46%
Cc1ccc(-c2nc3c(cnn3-c3ccccc3)c(=O)o2)cc1	-4.66%
CCOc1ccccc1/C=N/NC(=O)CNC(=O)COc1ccccc1	-1.93%
COc1ccc(CCNC(=O)C(=O)NCc2ccccc2C)cc1OC	-0.59%
CC(Nc1nc(N2CCCC2)nc2ccccc12)c1ccccc1 (stereo not given)	100% (active)
Cc1ccc(C)n1C(Cc1ccccc1)C(=O)O (stereo not given)	-7.64%
CCOC(=O)c1cc2c(=O)n3ccccc3nc2n(CC(C)C)c1=NC(=O)c1c(-c2c(F)cccc2Cl)noc1C	98.8% (active)
COc1ccccc1-c1cc(C(=O)NCCCn2ccnc2)no1	6.26%
COc1ccc(OC)c(Nc2nc(-c3ccc(O)c(O)c3)cs2)c1	20.7%
Cc1nn(-c2ccccc2)c(C)c1NC(=O)COc1ccc(Cl)cc1Cl	43.4%
O=C(NCCN1C(=O)S/C(=C\c2cccnc2)C1=O)c1cccc(OC(F)F)c1	50.6% (active)
O=S1(=O)CCN(Cc2ccccc2Cl)CC1	-4.67%
O=C(CSc1nn(-c2ccc(F)cc2)c(=S)s1)NC1CCS(=O)(=O)C1 (stereo not given)	2.16%
O=C(Nc1cc(-c2nn(CC(=O)N3CCCCC3)c(=O)c3ccccc23)ccc1N1CCOCC1)c1ccc(Cl)cc1	0.47%
CCc1nc(C)cn1S(=O)(=O)c1cc(OC)c(C)cc1C	67.1% (active)
O=C(/C(=C/c1cccc(Cl)c1)c1nc2ccccc2[nH]1)c1ccccc1	101% (active)
COCCn1c(C)cc(C2=NNC(=Nc3ccc(F)cc3)SC2)c1C	-1.36%
CC(N=Cc1nc(-c2ccccc2)oc1O)c1ccccc1 (stereo not given)	-1.28%

Structure (SMILES)	inhibition
C=CCO/N=C/C1=C(O)C(C(=O)OC)C(C)(C)CC1=O (stereo not given)	-2.09%
Cc1cccc(Nc2ccccc2C(=O)NCc2ccco2)c1C	38.2%
COc1ccc(Cl)cc1N(CC(=O)N1CCCCC1)S(C)(=O)=O	-4.47%
CCOC(=O)N1CCN(C(=O)CSc2nc(C)nc3c2c(=O)n(C)c(=O)n3C)CC1	8.12%
O=C(CCCNS(=O)(=O)c1cccc2nsnc12)NCCN1CCN(c2ccccc2F)CC1	-3.45%
O=C(CCNC(=O)Cn1ccc2ccccc2c1=O)NCCC1=CCCCC1	-3.42%
O=C(NCc1ccc(Cl)c(Cl)c1)c1cccnc1	-2.18%
CCOc1cc2[nH]c(=O)n(Cc3ccc(C(=O)NCCCN4CCCC4=O)cc3)c(=O)c2cc1OCC	-1.97%
Cc1ccc(C(=O)C[n+]2cc(-c3ccccc3)n3c2CCCCC3)cc1	101% (active) and 100% (active)
O=C(N/N=C/c1ccco1)c1ccc(NC(=O)C2CC2)cc1	5.98%
O=C(N/N=C/c1ccc2c(c1)OCO2)c1ccc(Cn2cc([N+](=O)[O-])cn2)o1	87% (active)
COc1cccc(C(=O)Nc2ccc(NC(=O)c3ccco3)cn2)c1	4.41%
CCOc1ccccc1C(=O)NCCCn1ccnc1	0.51%
C/C(CC(=O)Nc1cccc(C(F)(F)F)c1)=N\NC(=O)C(=O)NCC(C)C	-8.72%
O=C1Nc2cc(Cl)c(Cl)cc2N(O)N1c1ccccc1Cl	-6.67%
CN(C)CC(C)(C)CNC(=O)c1cc(Br)cc(Br)c1O	-1.61%
CCOC(=O)c1cnc2c(c(C)nn2CC)c1Cl	6%
O=C(Nc1ccccc1F)c1ccccc1-c1ccccc1	-3.5%
O=C(/C=C/c1cn(-c2ccccc2)nc1-c1ccc2c(c1)OCCO2)NCCCN1CCOCC1	41.1%
COC(=O)c1cn(-c2ccccc2)nc1-c1cccnc1	1.77%
O=C(Cn1ncc(N2CCCC2)c(Br)c1=O)c1ccc(Cl)cc1	1.31%
CCOc1ccc(C(O)Cn2c(=N)n(CCN3CCCCC3)c3ccccc32)cc1 (stereo not given)	80.6% (active)

Structure (SMILES)	inhibition
CC1=C(C(N)=O)C(c2sccc2C)n2nnnc2N1 (stereo not given)	-2.53%
O=c1c2ccccc2nc(CSc2nnnn2-c2ccccc2)n1-c1ccccc1	-5.4%
O=C(Cn1nnc(-c2ccccc2)n1)NCc1ccc2c(c1)OCO2	-6.91%
Cc1cc(NC(=O)/C=C/C(=O)N(CC(=O)NC2CCCC2)c2ccc(F)cc2)no1	5.25%
COC(=O)C1NN=C(C(=O)c2ccc(Br)cc2)C1c1cccc(Br)c1 (stereo not given)	24.8%
CC(=O)Cc1nsc(NC(=O)c2ccc(Cl)cc2Cl)n1	-1.22%
O=C(CN1C(=O)NC2(CCCC2)C1=O)NCC1CCCO1 (stereo not given)	-4.12%
COC(=O)Cc1c(O)ccn(Cc2cccc(C(F)(F)F)c2)c1=O	-15.9%
O=C(CCn1c(=O)[nH]c2ccccc2c1=O)NCCCN1CCN(c2cccc(Cl)c2)CC1	3.18%
CCOc1ccc(N(CC(=O)NCCc2ccc(OC)cc2)S(C)(=O)=O)cc1	-6.74%
CC(C)N(Cc1ccccc1)C(=O)COC(=O)c1cnccn1	-4.04%
OCCC1CN(Cc2cccc(OC3CCCC3)c2)CCN1Cc1ccsc1 (stereo not given)	80.5% (active)
CC(=O)Nc1ccc(Nc2nc3c(S(=O)(=O)c4ccc(C)c(C)c4)nnn3c3ccccc23)cc1	3.4%
COc1ccc(CCNC(=O)CSc2nc3[nH]ncc3c(=O)n2-c2cccc(C(F)(F)F)c2)cc1OC	-7.3%
Cc1cc(=O)[nH]c(N/N=C/c2c(C)nn(-c3ccccc3Cl)c2Cl)n1	-2.53%
c1ccc(Nc2nc(N3CCOCC3)c3ccccc3n2)cc1	79.3% (active)
COc1ccc(CCCc2nnc(SCc3nc4ccccc4c(=O)[nH]3)n2C)cc1	-4.22%
CN(C)CCCn1c(SCCN2C(=O)c3ccccc3C2=O)nc2ccccc2c1=O	-2.2%
COc1ccc(S(=O)(=O)Nc2cccnc2)c(Cl)c1Cl	1.47%
COc1ccc(-n2cc(CNC3CCOCC3)c(-c3cccc(F)c3)n2)cc1	31.6%
COc1ccc(Cl)cc1NC(=O)CN(C)Cc1ccc(OC)c(OC)c1	1.17%
